Among the data in article PMC7862700, “An all-to-all approach to the identification of sequence-specific readers for epigenetic DNA modifications on cytosine” are binding signal values, retold here.

Test in all cases: DAPPL (digital affinity profiling via proximity ligation, sequencing); 10 mM Tris-HCl pH 7.5, 50 mM NaCl, 1 mM DTT, 4% glycerol, room temperature, 30 min; GST-TFs on glutathione beads, 16-mer random dsDNA library, 0.1% formaldehyde crosslink after washing; high values mean tight binding
What all share (conditions): protein: recombinant; tags: N-terminal GST; dsDNA, one strand shown

Experiment [1] addresses T1, FLI1 (Homo sapiens, UniProt Q01543 1-452).
T1 sequence: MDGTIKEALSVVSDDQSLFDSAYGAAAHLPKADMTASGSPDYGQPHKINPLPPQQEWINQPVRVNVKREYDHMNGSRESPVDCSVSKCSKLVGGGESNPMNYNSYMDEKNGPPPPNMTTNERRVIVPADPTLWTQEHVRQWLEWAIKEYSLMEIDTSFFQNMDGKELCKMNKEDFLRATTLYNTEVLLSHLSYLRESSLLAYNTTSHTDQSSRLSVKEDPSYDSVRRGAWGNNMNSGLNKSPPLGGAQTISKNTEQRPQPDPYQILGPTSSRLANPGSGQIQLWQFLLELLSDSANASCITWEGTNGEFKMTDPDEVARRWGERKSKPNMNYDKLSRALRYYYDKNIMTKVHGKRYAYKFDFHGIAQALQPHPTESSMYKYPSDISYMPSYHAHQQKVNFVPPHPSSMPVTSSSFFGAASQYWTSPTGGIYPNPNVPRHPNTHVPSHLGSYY
The method in brief: (§1)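 Pools were built from human transcription factors expressed in yeast as GST fusions, captured on glutathione beads and DNA-barcoded, along with a tag-only sample. Incubation with 200 nmole of a 16-mer random double-stranded DNA library lasted 30 min at room temperature in Tris/NaCl/DTT/glycerol buffer, and was followed by washing, 0.1% formaldehyde crosslinking, proximity ligation, PCR amplification and Illumina NextSeq500 sequencing. Binding signal is the quotient of each hexamer's read frequency for a factor and its frequency for the tag-only sample.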

The target of experiment [2] is T2, ELK1 (Homo sapiens, UniProt P19419 1-428).
T2 sequence: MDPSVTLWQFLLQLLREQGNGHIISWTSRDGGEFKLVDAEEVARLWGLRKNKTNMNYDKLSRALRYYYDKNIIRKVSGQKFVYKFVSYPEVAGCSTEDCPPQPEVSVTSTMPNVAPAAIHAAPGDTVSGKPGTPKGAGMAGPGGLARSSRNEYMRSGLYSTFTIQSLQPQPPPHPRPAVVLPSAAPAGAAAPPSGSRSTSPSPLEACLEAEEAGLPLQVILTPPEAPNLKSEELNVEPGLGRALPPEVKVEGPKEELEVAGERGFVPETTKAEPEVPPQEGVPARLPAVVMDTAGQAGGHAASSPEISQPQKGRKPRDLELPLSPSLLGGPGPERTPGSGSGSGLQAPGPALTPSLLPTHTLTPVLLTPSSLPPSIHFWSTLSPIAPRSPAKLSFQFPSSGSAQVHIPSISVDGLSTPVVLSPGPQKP
The method in brief:
as §1

Experiment [3] addresses T3, GABPA (Homo sapiens, UniProt Q06546 1-454).
T3 sequence: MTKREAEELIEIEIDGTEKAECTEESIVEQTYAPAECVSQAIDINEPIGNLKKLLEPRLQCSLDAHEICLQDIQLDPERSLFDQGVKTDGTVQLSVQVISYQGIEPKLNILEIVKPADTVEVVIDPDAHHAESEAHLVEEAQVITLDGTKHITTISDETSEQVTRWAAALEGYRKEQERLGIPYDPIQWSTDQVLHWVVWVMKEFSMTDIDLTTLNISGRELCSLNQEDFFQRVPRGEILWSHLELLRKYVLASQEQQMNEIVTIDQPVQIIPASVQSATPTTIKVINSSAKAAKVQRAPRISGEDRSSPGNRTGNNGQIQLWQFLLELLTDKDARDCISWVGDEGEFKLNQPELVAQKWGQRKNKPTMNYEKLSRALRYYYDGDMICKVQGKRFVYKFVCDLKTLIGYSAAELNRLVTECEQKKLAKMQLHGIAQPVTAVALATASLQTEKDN
The method, boiled down:
as §1

The target in experiment [4] is T4, ERG (Homo sapiens, UniProt P11308 1-479).
T4 sequence: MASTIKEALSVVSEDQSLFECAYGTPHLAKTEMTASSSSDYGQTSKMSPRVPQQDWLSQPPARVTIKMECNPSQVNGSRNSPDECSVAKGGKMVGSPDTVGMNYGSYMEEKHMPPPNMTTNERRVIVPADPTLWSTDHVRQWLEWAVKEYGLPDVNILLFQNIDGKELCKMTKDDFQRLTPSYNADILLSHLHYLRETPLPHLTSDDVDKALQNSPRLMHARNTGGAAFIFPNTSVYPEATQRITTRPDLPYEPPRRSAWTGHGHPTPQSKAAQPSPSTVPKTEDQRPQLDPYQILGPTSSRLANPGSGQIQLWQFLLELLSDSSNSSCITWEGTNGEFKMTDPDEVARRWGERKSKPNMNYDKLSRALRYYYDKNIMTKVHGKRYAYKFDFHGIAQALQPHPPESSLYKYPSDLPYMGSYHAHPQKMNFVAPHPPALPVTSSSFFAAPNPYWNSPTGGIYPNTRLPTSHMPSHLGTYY
The method in brief:
as §1

Experiment [5] has as its target ELF1 (Homo sapiens, UniProt P32519 1-619). The method in brief: as §1
In experiment [6] the target is T5, EHF (Homo sapiens, UniProt Q9NZC4 1-300).
T5 sequence: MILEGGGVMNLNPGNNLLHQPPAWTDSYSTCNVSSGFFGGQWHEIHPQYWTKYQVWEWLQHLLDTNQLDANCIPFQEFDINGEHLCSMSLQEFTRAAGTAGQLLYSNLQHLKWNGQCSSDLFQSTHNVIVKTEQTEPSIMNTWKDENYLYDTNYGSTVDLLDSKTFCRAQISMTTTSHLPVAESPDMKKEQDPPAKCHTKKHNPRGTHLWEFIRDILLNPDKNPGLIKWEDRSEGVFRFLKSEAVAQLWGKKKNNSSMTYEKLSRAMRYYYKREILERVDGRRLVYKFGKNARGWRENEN
The method, boiled down: as §1

The target in experiment [7] is SPI1 (Homo sapiens, UniProt P17947 1-270). The method, boiled down: as §1
Experiment [8] addresses SPIB (Homo sapiens, UniProt Q01892 1-262). The method, boiled down: as §1
Experiment [9] deals with T6, ELK3 (Homo sapiens, UniProt P41970 1-407).
T6 sequence: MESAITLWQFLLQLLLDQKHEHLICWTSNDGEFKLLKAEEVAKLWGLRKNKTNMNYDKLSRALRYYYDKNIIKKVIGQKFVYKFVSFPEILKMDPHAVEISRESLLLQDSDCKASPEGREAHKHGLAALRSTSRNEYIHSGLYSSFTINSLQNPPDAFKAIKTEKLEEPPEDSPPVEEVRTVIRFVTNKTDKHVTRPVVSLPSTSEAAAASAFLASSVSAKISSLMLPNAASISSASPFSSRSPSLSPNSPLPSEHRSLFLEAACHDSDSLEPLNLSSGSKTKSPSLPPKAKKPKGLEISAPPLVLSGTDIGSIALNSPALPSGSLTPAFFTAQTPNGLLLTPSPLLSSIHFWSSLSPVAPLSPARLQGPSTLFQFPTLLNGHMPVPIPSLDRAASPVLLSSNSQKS
The method in brief: as §1

ELF1, sequence (P32519 whole entry): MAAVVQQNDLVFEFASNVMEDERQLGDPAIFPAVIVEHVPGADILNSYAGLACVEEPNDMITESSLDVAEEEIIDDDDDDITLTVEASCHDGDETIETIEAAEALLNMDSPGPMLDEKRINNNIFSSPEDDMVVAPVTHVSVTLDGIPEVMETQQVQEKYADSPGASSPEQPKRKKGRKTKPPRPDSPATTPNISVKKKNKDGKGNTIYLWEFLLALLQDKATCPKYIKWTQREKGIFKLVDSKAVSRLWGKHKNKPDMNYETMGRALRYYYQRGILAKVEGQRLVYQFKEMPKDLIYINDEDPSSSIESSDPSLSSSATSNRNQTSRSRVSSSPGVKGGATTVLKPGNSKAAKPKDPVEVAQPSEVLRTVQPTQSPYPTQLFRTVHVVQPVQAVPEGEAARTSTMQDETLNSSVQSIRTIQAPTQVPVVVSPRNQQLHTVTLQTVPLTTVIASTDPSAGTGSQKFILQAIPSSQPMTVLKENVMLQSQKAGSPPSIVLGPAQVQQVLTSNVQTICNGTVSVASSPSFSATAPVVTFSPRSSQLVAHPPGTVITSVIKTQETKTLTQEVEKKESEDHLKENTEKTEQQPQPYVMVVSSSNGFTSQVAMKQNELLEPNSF
SPIB, sequence (Q01892 whole entry): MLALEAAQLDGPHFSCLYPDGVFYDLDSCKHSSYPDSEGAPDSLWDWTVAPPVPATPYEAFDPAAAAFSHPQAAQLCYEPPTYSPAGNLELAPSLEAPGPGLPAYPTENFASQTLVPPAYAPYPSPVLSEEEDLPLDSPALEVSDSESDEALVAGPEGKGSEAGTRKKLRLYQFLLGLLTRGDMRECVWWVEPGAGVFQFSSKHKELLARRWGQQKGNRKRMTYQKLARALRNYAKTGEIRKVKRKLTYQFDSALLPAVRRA

On to CTGTTT, for which the binding signal is 1.48 fold enrichment (6-mer frequency, TF over GST control) in experiment [1]; 1.36 fold enrichment (6-mer frequency, TF over GST control) in experiment [2]; 1.41 fold enrichment (6-mer frequency, TF over GST control) in experiment [3]; 1.4 fold enrichment (6-mer frequency, TF over GST control) in experiment [4]; 1.4 fold enrichment (6-mer frequency, TF over GST control) in experiment [5]; 1.34 fold enrichment (6-mer frequency, TF over GST control) in [6]. In addition, the binding signal in experiment [7] is 1.6 fold enrichment (6-mer frequency, TF over GST control); in [8], 1.43 fold enrichment (6-mer frequency, TF over GST control); in [9], 1.34 fold enrichment (6-mer frequency, TF over GST control).

On to TCACGA, for which the binding signal in experiment [1] was 1.09 fold enrichment (6-mer frequency, TF over GST control); in [2], 1.19 fold enrichment (6-mer frequency, TF over GST control); in experiment [3], 1.09 fold enrichment (6-mer frequency, TF over GST control); in experiment [4] it was 1.1 fold enrichment (6-mer frequency, TF over GST control); in [5], 1.13 fold enrichment (6-mer frequency, TF over GST control); in [6], 1.21 fold enrichment (6-mer frequency, TF over GST control). The binding signal was 1.06 fold enrichment (6-mer frequency, TF over GST control) in experiment [7]; 1.04 fold enrichment (6-mer frequency, TF over GST control) in experiment [8]; 1.21 fold enrichment (6-mer frequency, TF over GST control) in experiment [9].

Consider GCTTTC, for which the binding signal in [1] was 1.27 fold enrichment (6-mer frequency, TF over GST control); in experiment [2] it was 1.22 fold enrichment (6-mer frequency, TF over GST control); in experiment [3], 1.3 fold enrichment (6-mer frequency, TF over GST control); in experiment [4] it was 1.28 fold enrichment (6-mer frequency, TF over GST control); in [5], 1.32 fold enrichment (6-mer frequency, TF over GST control); in [6], 1.34 fold enrichment (6-mer frequency, TF over GST control). In addition, the binding signal in experiment [7] was 1.28 fold enrichment (6-mer frequency, TF over GST control); in experiment [8], 1.27 fold enrichment (6-mer frequency, TF over GST control); in [9], 1.38 fold enrichment (6-mer frequency, TF over GST control).

Consider CCATTT, for which the binding signal in experiment [1] was 1.25 fold enrichment (6-mer frequency, TF over GST control); in experiment [2], 1.29 fold enrichment (6-mer frequency, TF over GST control); in experiment [3] it was 1.42 fold enrichment (6-mer frequency, TF over GST control); in experiment [4], 1.4 fold enrichment (6-mer frequency, TF over GST control); in experiment [5], 1.27 fold enrichment (6-mer frequency, TF over GST control); in [6], 1.31 fold enrichment (6-mer frequency, TF over GST control). For the same sequence, the binding signal in [7] is 1.45 fold enrichment (6-mer frequency, TF over GST control); in experiment [8], 1.37 fold enrichment (6-mer frequency, TF over GST control); in experiment [9], 1.33 fold enrichment (6-mer frequency, TF over GST control).

For the sequence CCCAAT, the binding signal is 1.23 fold enrichment (6-mer frequency, TF over GST control) in experiment [1]; 1.29 fold enrichment (6-mer frequency, TF over GST control) in [2]; 1.35 fold enrichment (6-mer frequency, TF over GST control) in experiment [3]; 1.24 fold enrichment (6-mer frequency, TF over GST control) in experiment [4]; 1.29 fold enrichment (6-mer frequency, TF over GST control) in experiment [5]; 1.22 fold enrichment (6-mer frequency, TF over GST control) in [6]. Further, the binding signal in experiment [7] was 1.28 fold enrichment (6-mer frequency, TF over GST control); in experiment [8] it was 1.21 fold enrichment (6-mer frequency, TF over GST control); in experiment [9] it was 1.22 fold enrichment (6-mer frequency, TF over GST control).

Turning to TGACCG, the binding signal in [1] was 1.62 fold enrichment (6-mer frequency, TF over GST control); in experiment [2], 1.48 fold enrichment (6-mer frequency, TF over GST control); in [3] it was 1.59 fold enrichment (6-mer frequency, TF over GST control); in experiment [4], 1.55 fold enrichment (6-mer frequency, TF over GST control); in experiment [5], 1.53 fold enrichment (6-mer frequency, TF over GST control); in experiment [6], 1.53 fold enrichment (6-mer frequency, TF over GST control). For the same sequence, the binding signal in experiment [7] is 1.52 fold enrichment (6-mer frequency, TF over GST control); in experiment [8], 1.44 fold enrichment (6-mer frequency, TF over GST control); in experiment [9], 1.47 fold enrichment (6-mer frequency, TF over GST control).

In the case of AAAGTA, the binding signal in [1] was 1.14 fold enrichment (6-mer frequency, TF over GST control); in [2] it was 1.1 fold enrichment (6-mer frequency, TF over GST control); in experiment [3] it was 1.17 fold enrichment (6-mer frequency, TF over GST control); in [4], 1.13 fold enrichment (6-mer frequency, TF over GST control); in experiment [5], 1.13 fold enrichment (6-mer frequency, TF over GST control); in [6] it was 1.15 fold enrichment (6-mer frequency, TF over GST control). For the same sequence, the binding signal was 1.1 fold enrichment (6-mer frequency, TF over GST control) in experiment [7]; 1.18 fold enrichment (6-mer frequency, TF over GST control) in experiment [8]; 1.24 fold enrichment (6-mer frequency, TF over GST control) in [9].
